NS1 function inh: inhibitors of influenza NS1 protein function | Potency, µM (titrated, usually from 46.1 µM), inactives show at the highest dose activity, positive = more growth | 270,000 tested, 0.4% active; note: potency is the fitted concentration of half-maximal effect; actives are rising curves; nearly all actives have a fitted effect of over 50% in size
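Read-out: OD600 growth recovery of NS1-expressing budding yeast. Cells grown overnight at 30C in -URA glucose medium, washed, resuspended and diluted 1:100 in 2% galactose assay medium, pH 6.0. Same strain lacking NS1 served as positive control.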
CHX counter: counter-screen hit for Shiga toxin inhibitors, cycloheximide; max response, %; 300,000 tested, 12% active; cell reporter, cycloheximide protein synthesis inhibition counterscreen; AID 2314; in the data active = max response mostly above about 13%, no sharp cut-off; inactive = mostly below about 14%; note: read at 38.3 µM for the half of the compounds with a filed dose; 0% is about no effect
SARS PLP yeast: SARS-CoV PLP inhibition in yeast; S. cerevisiae expressing SARS-CoV PLpro, growth rescue; 330,000 tested, 0.19% active; Potency, µM (series often up to 32.9 µM), inactives show at the top dose activity, positive = growth rescue, hits mostly activators; note: potency is the fitted concentration of half-maximal effect; 0% is about no effect; nearly all actives have a fitted effect of over 55% in size
Shiga inhibitor: inhibitors of Shiga toxin in Vero cells. Vero cells, Shiga toxin protein synthesis inhibition reporter. inhibition, % at 38.7 µM. 290,000 tested, 9.2% active. AID 2315; in the data active = inhibition mostly above about 28%, no sharp cut-off; inactive = mostly below about 43%; note: 0% is about no effect
The depositor's hits bear a star. Only some compounds are listed: those with a hit (about 12% of all), similar ones and a draw of the others. Unless noted, calls come from the whole dose curve.

For O=C(N/N=C/c1ccc([N+](=O)[O-])o1)c1cc(-c2ccncc2)nc2ccccc12 the results were NS1 function inh 10%, CHX counter 2, SARS PLP yeast -5% and Shiga inhibitor 27.
`CC1C(O)=C(c2nc3ccccc3[nH]2)C(=N)N1c1ccccc1` (stereo not drawn) gave NS1 function inh -47%, CHX counter 24*, SARS PLP yeast 0% and Shiga inhibitor 128*.
For CC(=NNC(=O)c1cc(C)oc1C)c1ccc(Br)s1 the results were SARS PLP yeast 5%.
Cc1nc(-c2ccc(NC(=O)Cc3ccccc3)cc2)cs1 was read as NS1 function inh -2%, CHX counter 43*, SARS PLP yeast 0% and Shiga inhibitor 87*.
NS(=O)(=O)c1cccc(NC(=O)c2cc3ccccc3o2)c1 was read as NS1 function inh -2%, CHX counter 25*, SARS PLP yeast 1% and Shiga inhibitor 56*.
For CC(Sc1n[nH]c(N)n1)c1nc2scc(-c3cccs3)c2c(=O)[nH]1 (stereo not drawn) the results were NS1 function inh 2%, CHX counter -3, SARS PLP yeast 4% and Shiga inhibitor -15.
For COc1cc(CN(C(=O)c2cc3ccccc3oc2=O)C2CCS(=O)(=O)C2)cc(OC)c1OC (stereo not drawn) the results were NS1 function inh 1%, CHX counter 28*, SARS PLP yeast 0% and Shiga inhibitor 30.
Screening CC(=O)c1ccc(OCc2cc(C(=O)NCCc3ccc(Cl)cc3)no2)cc1 returned NS1 function inh -9%, CHX counter 19*, SARS PLP yeast 10% and Shiga inhibitor 48*.
`Cc1ccc(S(=O)(=O)Nc2ccc(NC(=O)/C=C/C(=O)O)cc2)cc1` gave NS1 function inh 10%, CHX counter 6, SARS PLP yeast 0% and Shiga inhibitor -23.
For CCNC(=O)C(=O)NCC1CCCN1S(=O)(=O)c1cccs1 (stereo not drawn) the results were SARS PLP yeast 7%.
`CCn1cc(C(=O)NCCCOC(C)C)c(=O)c2cc(S(=O)(=O)N3CCOCC3)ccc21` gave NS1 function inh -2%, CHX counter 5, SARS PLP yeast 1% and Shiga inhibitor -6.
`CC(CC(=O)N1CCc2ccccc21)n1cccn1` (stereo not drawn) gave NS1 function inh 0%, CHX counter 27*, SARS PLP yeast 0% and Shiga inhibitor 25.
Screening COc1ccc(/C=C/C(=O)Nc2ccccc2)cc1S(=O)(=O)N1CCOCC1 returned NS1 function inh 1%, CHX counter 11*, SARS PLP yeast -1% and Shiga inhibitor 17.
Cc1ccc(NC2=C(N3CCCCC3)C(=O)c3ccccc3C2=O)cc1 was read as NS1 function inh -13%, CHX counter 50*, SARS PLP yeast 3% and Shiga inhibitor 107*.
`Cc1nc2c(-c3ccccc3)cnn2c(N2CCOCC2)c1C` gave NS1 function inh -9%, CHX counter 47*, SARS PLP yeast -1% and Shiga inhibitor 98*.
For Cn1c(=O)c(=O)n(C)c2cc(N3CCOCC3)c(NS(=O)(=O)c3ccc(Br)cc3)cc21 the results were NS1 function inh 4%, CHX counter -3, SARS PLP yeast 4% and Shiga inhibitor -2.
`COc1ccc(C2=NN(CN3C(=O)C(=O)c4ccccc43)C(c3ccc(Br)cc3)C2)cc1` (stereo not drawn) gave NS1 function inh 10%, CHX counter 32*, SARS PLP yeast 3% and Shiga inhibitor 46.
Screening Cn1ccsc1=NC(=O)c1ccc(Cl)c([N+](=O)[O-])c1 returned NS1 function inh 2%, CHX counter 16*, SARS PLP yeast -1% and Shiga inhibitor 53*.
CCNc1ccc2c(Cl)cc(=O)oc2c1 was read as NS1 function inh -14%, CHX counter 19*, SARS PLP yeast -7% and Shiga inhibitor 22.
COCCOc1ccc(C(F)(F)F)cc1Nc1nc2ccccc2o1 was read as NS1 function inh -4%, CHX counter 30*, SARS PLP yeast -3% and Shiga inhibitor 100*.
CSc1ccc(C(=O)NC2CCSc3ccccc32)cc1 (stereo not drawn) was read as NS1 function inh -2%, CHX counter 11*, SARS PLP yeast 1% and Shiga inhibitor 38.
Screening Fc1ccc(NC(=S)Nc2ccccc2N2CCOCC2)cc1Cl returned CHX counter 10, SARS PLP yeast -16% and Shiga inhibitor -13.
`Cc1cc(C)cc(N2C(=O)CCN(Cc3ccccc3)C2=O)c1` gave NS1 function inh 2%, CHX counter 0, SARS PLP yeast 1% and Shiga inhibitor -4.
For Cc1ccc(SCCC(=O)NCC2CCCO2)cc1 (stereo not drawn) the results were NS1 function inh -3%, CHX counter 13*, SARS PLP yeast 1% and Shiga inhibitor 23.
CN(Cc1ccccc1)S(=O)(=O)c1cccc2cccnc12 was read as NS1 function inh -54%, CHX counter 12, SARS PLP yeast -29% and Shiga inhibitor 8.
`Cc1cc(C(=O)CSc2nncs2)c(C)n1-c1c(C)n(C)n(-c2ccccc2)c1=O` gave NS1 function inh -7%, CHX counter 3, SARS PLP yeast -1% and Shiga inhibitor -11.
Screening CC(=O)c1ccc(NC(=O)CN2CCN(c3ncccn3)CC2)cc1 returned NS1 function inh 2%, CHX counter 3, SARS PLP yeast 5% and Shiga inhibitor -13.
For CC(C)CC(NS(=O)(=O)c1ccc2c(c1)oc(=O)n2C)C(=O)NCc1cccnc1 (stereo not drawn) the results were NS1 function inh -4%, CHX counter -2, SARS PLP yeast -3% and Shiga inhibitor -9.
Screening C/C(=N/NC(=O)c1cc(C)[nH]n1)c1ccco1 returned NS1 function inh 0%, CHX counter 27*, SARS PLP yeast -1% and Shiga inhibitor 42*.
O=C(O)CCn1c(=O)sc2ccccc21 was read as NS1 function inh -2%, CHX counter 7, SARS PLP yeast 3% and Shiga inhibitor -9.
`FC(F)Sc1ccc(NC(=S)NCC2CCCCC2)cc1` gave NS1 function inh -235%, CHX counter 14, SARS PLP yeast -32% and Shiga inhibitor 92.
Fc1ccc(C2=CC(c3ccco3)n3nnnc3N2)cc1 (stereo not drawn) was read as NS1 function inh 1%, CHX counter 39*, SARS PLP yeast -1% and Shiga inhibitor 47*.
Screening COc1ccc(C2c3[nH]c4ccccc4c3CCN2C(=O)c2ccccc2C(C)=O)c(F)c1 (stereo not drawn) returned NS1 function inh 7%, CHX counter 18*, SARS PLP yeast 2% and Shiga inhibitor 29*.
`CC1CC(C)CN(C(=O)CSc2nnc(-c3ccco3)o2)C1` (stereo not drawn) gave NS1 function inh -3%, CHX counter 13*, SARS PLP yeast 6% and Shiga inhibitor 47.
`Oc1ccccc1-c1nnc(COc2ccc(Cl)cc2Cl)o1` gave NS1 function inh -16%, CHX counter 45*, SARS PLP yeast -9% and Shiga inhibitor 74*.
For COC(=O)Cc1ccc(NC(=O)c2ccc(Br)o2)cc1 the results were NS1 function inh -26%, CHX counter 35*, SARS PLP yeast -4% and Shiga inhibitor 71*.
For COc1cccc(CNC(=O)CN2C(=O)CSc3ccc(S(=O)(=O)N4CCCCC4)cc32)c1 the results were NS1 function inh 6%, CHX counter 2, SARS PLP yeast 1% and Shiga inhibitor -1.
O=[N+]([O-])c1ccc2nc(-c3ccccc3)cc(-c3ccccc3)c2c1 was read as NS1 function inh 10%, CHX counter -3, SARS PLP yeast 15% and Shiga inhibitor -7.

Bioassay records as filed in PubChem BioAssay.
